Screening results deposited in PubChem by National Center for Advancing Translational Sciences (NCATS).
HPGD inh: inhibitors of human 15-hydroxyprostaglandin dehydrogenase (HPGD) | Potency, µM, for the others: at the top dose activity change, negative = inhibition, most hits filed as inhibitors | purified HPGD, NADH fluorescence kinetic, PGE2 substrate | hit rate 4.3% among 150,000 | AID 894; active = well fitted inhibition curve with a large enough effect, not every such curve was filed as active; inconclusive = small, poorly fitted or top-dose-only effect, or another doubt; inactive = no such curve, though single readings can be large or run the other way; also: potency is read from the fitted curve at half-maximal effect; % is scaled to controls: 0 for no effect and ±100 for the full control effect
Target sequence (P15428 whole entry, looked up): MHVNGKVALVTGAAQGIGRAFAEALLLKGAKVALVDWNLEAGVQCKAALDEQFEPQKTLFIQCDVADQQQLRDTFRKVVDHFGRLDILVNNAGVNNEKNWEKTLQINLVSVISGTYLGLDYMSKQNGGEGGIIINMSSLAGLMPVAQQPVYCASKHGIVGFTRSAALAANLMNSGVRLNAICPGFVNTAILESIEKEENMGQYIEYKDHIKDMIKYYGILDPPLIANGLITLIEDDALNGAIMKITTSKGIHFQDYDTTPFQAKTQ
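NADH formation kinetics: reaction with 30 uM PGE2 and 1 mM NAD+ (final), 20 nM enzyme, Tris-HCl pH 8 with Tween 20, after 15 min compound preincubation at room temperature. Fluorescence change, last versus first of five reads.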
RGS12 GoLoco inh: RGS12 GoLoco-Gai1 interaction inhibition. P63096. hit rate 0.44% among 230,000. Potency, µM (doses to about 61.6 µM), without a hit: top-dose activity, negative = inhibition, hits mostly inhibitors. Gai1:RGS12 GoLoco peptide FP, rhodamine, 10 min; active = well fitted inhibition curve with a large enough effect, not every such curve was filed as active; inactive = no such curve, though single readings can be large or run the other way; also: potency is read from the fitted curve at half-maximal effect; % is scaled to controls: 0 for no effect and ±100 for the full control effect; nearly all actives have a fitted effect of over 30% in size
Target sequence (P63096 whole entry, looked up): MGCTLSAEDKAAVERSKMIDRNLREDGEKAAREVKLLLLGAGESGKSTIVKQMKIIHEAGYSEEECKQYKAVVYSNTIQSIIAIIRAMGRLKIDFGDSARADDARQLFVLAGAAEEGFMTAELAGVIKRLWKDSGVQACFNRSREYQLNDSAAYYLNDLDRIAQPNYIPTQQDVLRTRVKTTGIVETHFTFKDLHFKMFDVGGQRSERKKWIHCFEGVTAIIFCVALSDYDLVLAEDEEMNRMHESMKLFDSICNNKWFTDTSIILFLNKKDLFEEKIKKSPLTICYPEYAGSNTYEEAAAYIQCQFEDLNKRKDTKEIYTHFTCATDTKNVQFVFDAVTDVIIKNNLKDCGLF
ALDH1A1 inh: inhibitors of human aldehyde dehydrogenase 1A1 | Potency, µM (titrated, usually from 75.3 µM), without a hit: at the highest dose activity, negative = inhibition, actives largely listed as inhibitors | hit rate 7.3% among 220,000 | Purified ALDH1A1, NADH fluorescence, propionaldehyde substrate | P00352; active = well fitted inhibition curve with a large enough effect, not every such curve was filed as active; inconclusive = small, poorly fitted or top-dose-only effect, or another doubt; inactive = no such curve, though single readings can be large or run the other way;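 also: potency is read from the fitted curve at half-maximal effect; plate controls were no enzyme wells and a reference inhibitor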
PNC inhibitor: perinucleolar compartment assembly inhibition; hit rate 3.1% among 140,000; activity change (PNC), negative = inhibition, % at 10 µM; PC3M PTB-GFP, PNC prevalence imaging, 16 h; active compounds read low;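 active = readout at or below -70, meaning at least 70% loss of cells showing the perinucleolar compartment, a nuclear body marking cancer cells; inconclusive = readout between -30 and a set limit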;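 also: plate controls were DMSO wells for no effect and camptothecin positive control wells for full effect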
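Compounds are pinned in duplicate onto adhered PC3M cells stably expressing GFP-tagged PTB and incubated 16 h at 37 C. Cells are then fixed, nuclei stained with Hoechst, and PNC-positive cells counted.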
HttQ103 aggreg: inhibitors of mutant huntingtin aggregate formation in PC12 cells. PC12 HttQ103-GFP aggregates, Acumen cytometry, 40 h. hit rate 1.1% among 220,000. Potency, µM (top dose mostly 46.1 µM), for the others: at the top dose activity change, negative = inhibition, hits mostly inhibitors; also: potency is read from the fitted curve at half-maximal effect; % is scaled to controls: 0 for no effect and ±100 for the full control effect; nearly all actives have a fitted effect of over 60% in size
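Compounds (qHTS titration) were added to PC12 cells expressing an ecdysone-driven HTT exon 1 Q103–GFP fusion after induction with 100 nM tebufenozide. Aggregate formation was measured as GFP objects in cell lysates.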
HTT cytoprotect: cytoprotection in Huntington HTT-Q103 PC12 cell model; PC12 HTT-Q103 induced, cytoprotection, ATP luminescence, 40 h; Potency, µM (doses to about 56.4 µM), for inactives: cytoprotection (ATP increase), actives largely listed as activators; hit rate 0.14% among 230,000; AID 1471; also: potency is read from the fitted curve at half-maximal effect; % of control where 0% means no effect; nearly all actives have a fitted effect of over 45% in size
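Compounds added alongside 100 nM tebufenozide, which induces toxic Q103 huntingtin exon 1-GFP in stable PC12 cells; surviving cells quantified by luminescent ATP measurement. Medium: phenol red-free DMEM, 5% equine and 5% calf serum.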
Starred values were filed as active, the others as inactive; ? = inconclusive; / = no result given; [ ] = dose if it differs, or a comment. The list is not random: actives were taken first. Their share in the collection is about 11%. Unless noted, calls follow the shape of the dose curve; as a rule, active = well fitted curve in the direction sought with a large enough effect; inconclusive = small, poorly fitted or top-dose-only effect, or another doubt; inactive = no such curve, though single readings can be large; an effect the other way counts as inactive or inconclusive.

SMILES	HPGD inh	RGS12 GoLoco inh	ALDH1A1 inh	PNC inhibitor	HttQ103 aggreg	HTT cytoprotect
CCOc1cc(/C=N/NC(N)=O)ccc1OCC(=O)Nc1ccc(C)c(C)c1	/	6.3%	-14.6%	/	-20.0%[9.22 µM]	-10.4%[10 µM]
O=C1c2ccccc2C(=O)c2cc(NC(=O)C3CC3)ccc21	-2.8%	9.5%	?	?	-8.7%	-2.6%[10 µM]
O=CN1CCN(C[C@H](O)CN2CCCCC2)CC1	-4.0%	0.4%[14.2 µM]	-8.2%[13.5 µM]	/	/	-13.9%[10 µM]
COc1cc2c(cc1OC)C(c1cccnc1)CC(=O)N2 (centres undefined)	-5.0%	2.7%	7.7%	-82.0*	5.1%	5.5%
CCOC(=O)c1snc(-c2ccc(F)cc2)c1N	?	5.8%	10µM*	30.0	-15.0%	14.2%[10 µM]
O=[N+]([O-])c1ccc(N2CCN(Cc3ccccc3)CC2)nc1	/	10.2%	20µM*	/	21.5%	-22.4%
CNc1ccccc1C(C)(C)c1cc(-c2ccco2)n[nH]1	-4.1%	31.4%	7.94µM*	12.0	16.9%[9.22 µM]	26.5%[10 µM]
CC(=O)N1CCC2(CC1)CCN(C(c1ccccc1)c1ccccc1)CC2	-3.8%	5.1%	17.7%	/	/	-25.3%
O=C(NCc1ccc2c(c1)OCO2)C12CN(Cc3ccccc3)CC1C(c1cccc([N+](=O)[O-])c1)=NO2 (centres undefined)	-1.8%	-2.3%	?	-86.7*	7.0%	-1.2%[10 µM]
COc1ccc(C(=O)c2c[nH]c(C(=O)NCc3ccco3)c2)cc1	?	-5.6%	?	-16.2	-11.8%	-18.0%
CC(=O)Oc1ccc(N2C(=O)C3C4C=CC(O4)C3C2=O)cc1 (centres undefined)	31.6µM*	18.0%	0.447µM*	3.1	?	-18.6%
CNC(=O)C1CCN(C(=O)c2ccc(-c3ccccc3)cc2)CC1	-11.7%	-13.5%	?	26.2	-10.2%	-11.4%
Cc1ccc(/C=N/n2c(-c3ccncc3)n[nH]c2=S)cc1	20µM*	-7.9%	?	?	3.3%	36.1%[10 µM]
N#CCC(=O)NN=C1CCCCCCCCCCC1	-11.7%	-4.4%	3.16µM*	18.9	-1.8%	-55.3%
CC(=O)c1c(C)[nH]c(C(=O)CSc2nnc(-c3cccs3)n2Cc2ccccc2)c1C	?	169.5%	12.6µM*	?	-2.2%	?
CCCc1nc2sc3c(=O)n(N)cnc3c2c2c1CCCC2	-10.2%	4.3%	1.8%	-17.6	-1.2%	-32.1%[10 µM]
C/C(=N\Nc1nc(N2CCCCC2)nc(N2CCOCC2)n1)c1ccccc1O	/	-3.0%	1.1%	/	3.3%[9.22 µM]	4.6%[10 µM]
O=C(CSCc1ccc(Cl)cc1)N1CCOCC1	-1.6%	0.7%	8.1%	17.1	-12.4%	6.8%[10 µM]
COc1cccc(OC)c1C(=O)NNC(=O)c1cccc(COc2ccc3c(c2)CCC3)c1	-6.1%	-4.0%	20µM*	22.8	-9.4%	-45.5%
CCCCc1cc2c(cn1)=C(OC(=O)c1ccc(Cl)nc1)C(C)(OC(=O)CC)C(=O)C=2 (centres undefined)	1.3%	19.9%[14.2 µM]	3.16µM*	/	/	5.2%[10 µM]
Cc1nc2c(C)cccc2cc1C(=O)N/N=C/c1ccc(N(C)C)cc1	-18.0%	-18.5%	11.2µM*	-29.6	2.7%	-67.9%
CC(=O)Nc1ccc(S(=O)(=O)NCC(=O)OCc2ccccc2)cc1	-5.1%	-3.1%	-5.9%	25.3	9.2%	-5.3%[10 µM]
C=CCCCCCCCCC(=O)O	-8.5%	2.1%	1.8%	/	-17.7%	?
OC[C@@H](O)CN1CCN(c2ccccc2)CC1	-7.5%	8.6%[21.6 µM]	4.7%[20.9 µM]	/	/	-4.0%[40.3 µM]
Oc1ccc(C(=S)N2CCCCCC2)cc1	?	-5.3%	?	14.5	25.4%	-1.6%
SMILES	HPGD inh	RGS12 GoLoco inh	ALDH1A1 inh	PNC inhibitor	HttQ103 aggreg	HTT cytoprotect
Cc1cnc(CNc2ncnc3ccc(-c4ccoc4)cc23)cn1	/	2.3%	?	/	/	-31.6%
Cc1cc(C)[n+]2[nH]c(N)c(N=Nc3ccccc3)c2n1	/	-3.0%	/	/	-15.6%[9.22 µM]	-15.2%[10 µM]
O=C(C[N+]1(CC#Cc2ccccc2)CCCCC1)c1ccc(Cl)cc1	/	31.1%	22.4µM*	/	-21.3%	4.6%
COc1ccc(CCNC(=O)Cc2ccc(OCc3ccccc3)c(OC)c2[N+](=O)[O-])cc1OCc1ccccc1	-17.7%	36.2%	?	-101.3*	?	-6.2%
O=C(CSc1nnc(-c2ccccc2)o1)N1CCc2ccccc2C1	?	9.5%	-9.4%	7.4	-3.5%	6.6%[10 µM]
Cc1ccc(C(C)(C)C)cc1	-7.7%	1.4%	11.6%	/	/	1.8%
NNC(=O)c1ccc(COc2ccc3c(c2)CCC3)o1	-0.8%	-2.6%	7.94µM*	2.0	?	9.6%[10 µM]
CC(C)Cn1nnnc1S(=O)(=O)CC#N	-9.2%	-4.8%	-4.2%	/	/	6.8%
Cc1ccc(NC(=O)N2CCc3ccccc32)cc1	-8.6%	17.4%	0.0%	-13.9	-3.4%	-46.9%[10 µM]
CCOC(=O)N1CCN(CC(O)c2ccc3c(c2)CCN3)CC1 (centres undefined)	/	/	17.8µM*	-10.9	9.8%	11.8%[0.074 µM]
COc1cccc(NS(=O)(=O)c2ccc3c(c2)CCCN3C(C)=O)c1	4.0%	3.8%	?	26.1	-21.5%	21.7%
Cc1ccc(C(=O)/C=C/c2c[nH]c3ccccc23)cc1	?	14.8%	25.1µM*	10.5	18.9%	3.8%
CCC(CC)C(=O)Nc1nnc(-c2cccs2)s1	?	-12.2%	?	7.9	-9.8%	-21.9%
Cc1ccc(C)c(S(=O)(=O)Nc2ccc(O)cc2)c1	-9.1%	5.5%	?	-2.4	0.1%	5.5%
CN(C)c1ccc(-c2ccc([C@H]3[C@@H]4C=CCC[C@@]4(C)C(=O)N3Cc3ccccc3)c(F)c2)cc1	/	7.6%	/	/	17.4%[9.22 µM]	-6.3%[10 µM]
Cc1ccc(OCc2nnc(NC(=O)c3ccco3)s2)c(C)c1	-17.1%	12.2%	-1.0%	-107.1*	14.4%	?
O=C(Nc1c(S(=O)(=O)c2ccc(Cl)cc2)csc1Br)c1ccccc1Cl	/	18.1%	-5.7%	/	-6.3%[9.22 µM]	7.0%[10 µM]
C=CCN1C(=O)/C(=C/c2ccc(N(C)C)cc2)S/C1=N\c1nnc(CC)s1	-10.4%	121.7%	?	-5.7	-0.7%	13.2%
O=S(=O)(Nc1ccc(N=Nc2ccccc2)cc1)c1ccccc1	?	6.2%	8.8%	-28.4	-1.9%	13.0%[10 µM]
Cc1cccc(OCC(=O)Nc2ccc(S(=O)(=O)Nc3cc(C)nc(C)n3)cc2)c1	/	43.1%	?	/	20.0%[9.22 µM]	-3.4%[10 µM]
Cn1c(=O)cc(OCCCC(=O)N2CCCCC2)c2ccccc21	7.08µM*	3.3%	-4.5%	-12.8	19.6%	37.3%[1.9 µM]
